Test results from PubChem BioAssay AID686979 (National Center for Advancing Translational Sciences (NCATS), 2013).
The campaign covered roughly 420,000 compounds. About 50,000 (12%) were called active. Not shown: some 26% with an inconclusive outcome. This excerpt belongs to a sample that is enriched for actives. Unmarked numbers belong to inactive results. The call rests on the fitted dose curve; in most records, active means well fitted inhibition curve with a large enough effect; inconclusive means small, poorly fitted or top-dose-only effect; inactive means flat fitted curve, though single readings scatter.

test: qHTS for Inhibitors of human tyrosyl-DNA phosphodiesterase 1 (TDP1): qHTS in cells in presence of CPT; details: chicken DT40 Tdp1-/-;hTDP1 cells + 20 nM CPT, ATP luminescence, 48 h; series mostly up to 46.2 µM; activity change, negative = growth inhibition: at the top concentration; further: nearly all actives have a fitted effect of over 55% in size
Outline: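 Chicken DT40 Tdp1-/- cells complemented with human TDP1, 400 cells/well, exposed to compounds plus 20 nM camptothecin for at least 48 h at 37 C; viability read as ATP content by CellTiter-Glo luminescence.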
On the % scale 0 is the no-effect control and ±100 the full control effect; potency means the concentration at half of the fitted maximal effect.

| SMILES | activity change, negative = growth inhibition [%] | Potency |
| --- | --- | --- |
| COc1ccc(C)cc1NC(=S)N1CCOCC1 | 4.73 |  |
| CN(C)S(=O)(=O)c1ccc(N/C=C(\[N+](=O)[O-])S(=O)(=O)c2ccccc2)cc1 | 0.564 |  |
| Cc1ccc(C(C[N+](=O)[O-])c2c(C)cc3ccccn23)cc1 (stereo unspecified) |  | 10.3 µM (active) |
| Cc1nn(-c2ccccc2)c2sc(C(=O)N(Cc3ccco3)C(C)C(=O)NC(C)(C)C)cc12 (stereo unspecified) |  | 13 µM (active) |
| CCOC(=O)c1c(C)oc2cc(Br)c(OCC(N)=O)cc12 |  | inactive |
| CC1(C)Cc2ccccc2-c2c[nH]c(=O)n21 | -4.36 |  |
| CC(C)C(NC(=O)C1CCC(C(C)(C)C)CC1)C(=O)NCCCN1CCCCC1 (stereo unspecified) | 26.4 |  |
| CCn1c(=O)c(=O)[nH]c2c(=O)oc3ccc(S(=O)(=O)Nc4ccc(OC)cc4)cc3c21 | 0.32 |  |
| COc1cc(/C=N/Nc2nn3cnnc3c3ccccc23)cc(OC)c1OC |  | 10.3 µM (active) |
| CSc1ccc(C(=O)C2CCCN(C(=O)c3ccc(C)nc3)C2)cc1 (stereo unspecified) |  | 20.6 µM (active) |
| O=C(NCCCn1ccnc1)/C(=C\c1ccccc1F)NC(=O)c1ccccc1 | -2.69 |  |
| O=C(/C=C/[C@H]1O[C@@H](n2cnc3c(NC(=O)c4ccccc4)ncnc32)[C@H](O)[C@@H]1O)NCc1ccccc1 | -25.5 |  |
| Cc1ccc(-n2nnnc2CNC(=O)c2ccccc2C)cc1C | -8.98 |  |
| O=[N+]([O-])c1ccccc1/C=C/CN1CCCC(CO)C1 (stereo unspecified) | -0.367 |  |
| COc1ccc(Nc2nc(Cl)nc(NCc3ccco3)n2)cc1 | -16.7 |  |
| Cc1cccc(NS(=O)(=O)c2ccc(C)c(C(=O)NCc3cccnc3)c2)c1 | -14.6 |  |
| O=C(O)c1ccc2c(=O)n3c(nc2c1)/C(=C/c1ccc(Cl)c([N+](=O)[O-])c1)CC3 | 8.58 |  |
| COc1cccc(N2C(=O)CN(Cc3ccccc3)C2=S)c1 | -10.6 |  |
| CC(NC(=O)c1cc(=O)[nH]c2ccccc12)c1ccc(F)cc1F (stereo unspecified) | 7.75 |  |
| Cc1cccc(NC(=O)CSc2nc(-c3ccco3)cc(C(F)(F)F)n2)c1C |  | 10.3 µM (active) |
| COc1ccc(Cn2ccn(Cc3cccc(OC)c3)c(=O)c2=O)cc1 | -27 |  |

| SMILES | activity change, negative = growth inhibition [%] | Potency |
| --- | --- | --- |
| CCC(C)N1C(=S)SC(C)(C)C1N(O)C(=O)NC1CCCCC1 (stereo unspecified) | -24.1 |  |
| O=C1NC(c2ccccc2)=NC1(Nc1ccccn1)C(F)(F)F (stereo unspecified) | 16 |  |
| O=C(c1cc(-c2ccc(F)cc2)on1)N1CCN(c2ccc(F)cc2)CC1 | 3.72 |  |
| CC(=O)N1CCN(CC(=O)Nc2ccc(C)c(F)c2)CC1 | -19.2 |  |
| Cc1ccc(C(=O)N2CC(=O)Nc3ccccc32)o1 | -0.865 |  |
| CCOC(OCC)c1ccc(/C=C\c2nccc(N)n2)cc1 | -14.8 |  |
| Cc1cccc(-c2ncc(CN3CCC(CO)(CCCc4ccccc4)CC3)cn2)c1 |  | 23.1 µM (active) |
| O=C(NCc1ccccc1Cl)C1CCCN1S(=O)(=O)c1ccc(F)cc1 (stereo unspecified) | -27.9 |  |
| O=C(NCC(=O)N1CCCCCCC1)c1ccccc1Cl | -3.35 |  |
| COc1ccc2nc(NC(=O)[C@@H]3CCCN3C(=O)c3cccs3)sc2c1 | 3.56 |  |
| COc1ccc(C(=O)Nc2ccc(S(=O)(=O)Nc3onc(C)c3C)cc2)cc1OC | -6.94 |  |
| Cc1csc(NC(=O)c2ccc(-c3ccc(Cl)cc3Cl)o2)n1 |  | 9.2 µM (active) |
| Cc1ccnc(NC(=O)C2CCN(S(=O)(=O)c3c(C)c(C)cc(C)c3C)CC2)c1 | 26.2 |  |
| Cn1cc(C2OC(=O)c3ccccc32)c2ccccc21 (stereo unspecified) | -26.2 |  |
| NC(=O)Cn1cc(/C=N\NS(=O)(=O)c2ccccc2)c2ccccc21 | -4.65 |  |
| N#C/C(=C\c1ccccc1F)c1nc2ccccc2c(=O)[nH]1 | -10.3 |  |
| COc1ccc(Cl)cc1NC(=O)C1CC(=O)N(c2ccc(F)cc2)C1 (stereo unspecified) | -17.6 |  |
| CCC1(c2ccccc2)NC(=O)N(CC(=O)Nc2ccccc2C(=O)NC2CCCC2)C1=O (stereo unspecified) | -29.4 |  |
| O=C(NNC(=O)C1CCN(c2ncccn2)CC1)c1ccccc1 | -3.34 |  |
| COC1=CC(=O)OC(c2ccc(OC)cc2)C1 (stereo unspecified) | 10.2 |  |
| CCc1ccc(N(C(=O)c2csnn2)C(C(=O)NC2CCCCC2)c2cccnc2)cc1 (stereo unspecified) | -12.1 |  |

| SMILES | activity change, negative = growth inhibition [%] | Potency |
| --- | --- | --- |
| COC(=O)Cc1cnc(NC(=O)CSc2nc(C(C)C)cc(=O)[nH]2)s1 | 13.8 |  |
| CCOC(=O)c1c(CN(C)C)n(-c2ccccc2)c2cc(Br)c(O)cc12 | -18.9 |  |
| C[C@H](NC(=O)C1CCN(S(=O)(=O)c2ccccc2)CC1)C(=O)NCc1ccccc1 | -11.3 |  |
| C[C@@H]1CC2=C(C(=O)OC(C)(C)O2)[C@@H](C2CC2)O1 | 2.46 |  |
| CCCCn1nnnc1C1(C)CCC(=O)N1Cc1ccc(OC)c(OC)c1 (stereo unspecified) | -11.6 |  |
| COc1cc(Cl)c(NC(=O)C(NS(=O)(=O)c2cccs2)C(C)C)c(OC)c1 (stereo unspecified) | -25.9 |  |
| COc1ccc(C(=O)CSc2nnc(NC(=O)C3CC(=O)N(c4cccc(OC)c4)C3)s2)cc1 (stereo unspecified) | -23.9 |  |
| COc1ccc(-c2nc(CS(=O)CC(=O)NCc3ccccn3)c(C)o2)cc1 (stereo unspecified) |  | 18.4 µM (active) |
| Cc1ccc(-c2ccc(C3=CC(=O)CC(C)(C)C3=O)cc2)cc1 |  | 0.184 µM (active) |
| COc1ccc(-c2nn(-c3ccccc3)cc2/C=N/Nc2ccccn2)cc1OC |  | 7.31 µM (active) |
| O=S(=O)(c1cccc(-c2nnc3n2CCCCC3)c1)N1CCOCC1 | -17.9 |  |
| Cn1ncc2c(N3CCCCC3)nc(NCCCO)nc21 | -2.76 |  |
| CC(=O)c1ccc(-c2nnc(CCC(=O)N(C)Cc3cnc4ccccn34)o2)s1 | 0.834 |  |
| CCCCn1c(N)c(N(CCOC)C(=O)c2cccc(S(=O)(=O)N3CCCCC3)c2)c(=O)[nH]c1=O | -2.83 |  |
| O=S(=O)(Nc1cccc(-c2ccc(N3CCOCC3)nn2)c1)c1ccc(Cl)c(Cl)c1 | -3.47 |  |
| CC(=O)NCC(=O)N1CCC(n2nccc2NC(=O)CCCc2ccccc2)CC1 | -1.7 |  |
| CC1CCC2(CC1)NC(=O)N(CC(=O)NCc1ccco1)C2=O (stereo unspecified) | 2.42 |  |
| Cc1c(OC(C)C(=O)NCC2CCC(C(=O)O)CC2)ccc2c1oc(=O)c1ccccc12 (stereo unspecified) | -15.5 |  |
| Cc1cc([N+](=O)[O-])c(NC2CCCCC2)c([N+](=O)[O-])c1 | 1.16 |  |
